Laboratory results as given in PubChem BioAssay.
Inconclusive results are not listed. Active and inactive are the calls of the source.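 The calls were made as follows, unless noted: active = normalized viability below 100% at a tested concentration; inactive = the rest.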

Experiments:
[1] = growth inhibition of DIPG glioma cells, dose response, cell-based, SU-DIPG-XVII, MIPE5.0, CellTiter-Glo, qHTS (AID 1347060; cut-off not given, nearly all actives have AC50 up to about 26 µM;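 as to AC50: cells exposed to compound for 48 hours before viability readout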); conditions: SU-DIPG-XVII viability, CellTiter-Glo ATP luminescence
[2] = growth inhibition of DIPG glioma cells, dose response, cell-based, SU-DIPG-IV, MIPE4.0, CellTiter-Glo, qHTS (AID 1347063; cut-off not given, nearly all actives have AC50 up to about 30 µM;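 also: compound exposure lasted 48 hours before the viability readout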); conditions: SU-DIPG-IV viability, CellTiter-Glo ATP luminescence
[3] = growth inhibition of DIPG glioma cells, dose response, cell-based, SU-DIPG-XIII, MIPE5.0, CellTiter-Glo, qHTS (AID 1347064; cut-off not given, nearly all actives have AC50 up to about 23 µM;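 as to AC50: cells exposed to compound for 48 hours before the viability read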); conditions: SU-DIPG-XIII viability, CellTiter-Glo ATP luminescence
[4] = viability loss in pontine glioma line – cell-based, SU-DIPG-XXV, MIPE5.0, CellTiter-Glo, qHTS, dose response (AID 1347065; cut-off not given, nearly all actives have AC50 up to about 26 µM;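 also: cells exposed to compound for 48 hours before ATP readout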); conditions: CellTiter-Glo ATP luminescence
[5] = JHH-DIPG-1 glioma cell viability, MIPE5.0 library, CellTiter-Glo luminescence, qHTS (AID 1347067; cut-off not given, nearly all actives have AC50 up to about 26 µM;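 also: cells exposed to compound for 48 hours before readout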); conditions: JHH-DIPG-1 glioma viability, CellTiter-Glo ATP luminescence
[6] = modifiers of HSF1 nuclear foci, imaging, Selleck Cancer Library (AID 1347162; in the data active = plate-normalised HSF1 focus index below about 0.46); conditions: human cells, at 10 µM; SSMD: measured here: HSF1 foci SSMD mean; cell count: measured here: cell number; plate-normalised HSF1 focus index: stronger effect = lower value
[7] = ovarian cancer cell viability with rucaparib, profiling panel, oncology-focused library, rucaparib conditional (AID 1508598); conditions: patient-derived ovarian cancer cells, CellTiter-Glo viability, 144 h, stronger effect = lower value
[8] = SU-DIPG-VI glioma cell viability, MIPE4.0 library, CellTiter-Glo luminescence, qHTS (AID 1347066; cut-off not given, nearly all actives have AC50 up to about 30 µM;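 also: cells exposed to compound for 48 hours before readout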); conditions: CellTiter-Glo ATP luminescence
[9] = SU-DIPG-XXV glioma cell viability, MIPE5.0 library, qHTS (AID 1347068; cut-off not given, nearly all actives have IC50 up to about 30 µM;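 as to IC50: cells exposed to compound for 48 hours before viability readout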)
[10] = growth inhibition of DIPG glioma cells, dose response, cell-based, JHH-DIPG-1, MIPE4.0, CellTiter-Glo, qHTS (AID 1347062; cut-off not given, nearly all actives have AC50 up to about 27 µM); conditions: JHH-DIPG-1 viability, CellTiter-Glo ATP luminescence
[11] = sensitizers of A549 cells to miR-34 induction, primary screen, imaging, A549 dox-inducible miR-34, nuclei and caspase counts (AID 1347080;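 active = compounds whose cell count with miR-34 switched on is under 0.7 times the count with it off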); conditions: A549 miR-34 inducible, Hoechst nuclei count, 48 h
[12] = survival rescue of mitochondrial mutant cells in low glucose, primary screen, MELAS cybrids, Rieske KO mouse fibroblasts, CellTiter-Glo (AID 1508586;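 active = mean z-score across replicates of 1.96 or higher in either the MELAS or the Rieske mutant cell line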;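 also: z relative to plate mean and SD of compound and empty wells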)
[13] = at 0.000305 µM, OCI-C5x cells, with rucaparib 10 µM, 100% = cells with rucaparib alone
[14] = at 0.000305 µM, OCI-C5x cells, without rucaparib
[15] = at 0.000305 µM, OCI-P5x cells, with rucaparib 20 µM, 100% = cells with rucaparib alone
[16] = at 0.000305 µM, OCI-P5x cells, without rucaparib
[17] = at 0.00122 µM, OCI-C5x cells, with rucaparib 10 µM, 100% = cells with rucaparib alone
[18] = at 0.00122 µM, OCI-C5x cells, without rucaparib
[19] = at 0.00122 µM, OCI-P5x cells, with rucaparib 20 µM, 100% = cells with rucaparib alone
[20] = at 0.00122 µM, OCI-P5x cells, without rucaparib
[21] = at 0.00488 µM, OCI-C5x cells, with rucaparib 10 µM, 100% = cells with rucaparib alone
[22] = at 0.00488 µM, OCI-C5x cells, without rucaparib
[23] = at 0.00488 µM, OCI-P5x cells, with rucaparib 20 µM, 100% = cells with rucaparib alone
[24] = at 0.00488 µM, OCI-P5x cells, without rucaparib
[25] = at 0.0195 µM, OCI-C5x cells, with rucaparib 10 µM, 100% = cells with rucaparib alone
[26] = at 0.0195 µM, OCI-C5x cells, without rucaparib
[27] = at 0.0195 µM, OCI-P5x cells, with rucaparib 20 µM, 100% = cells with rucaparib alone
[28] = at 0.0195 µM, OCI-P5x cells, without rucaparib
[29] = at 0.0781 µM, OCI-C5x cells, with rucaparib 10 µM, 100% = cells with rucaparib alone
[30] = at 0.0781 µM, OCI-C5x cells, without rucaparib
[31] = at 0.0781 µM, OCI-P5x cells, with rucaparib 20 µM, 100% = cells with rucaparib alone
[32] = at 0.0781 µM, OCI-P5x cells, without rucaparib
[33] = at 0.313 µM, OCI-C5x cells, with rucaparib 10 µM, 100% = cells with rucaparib alone
[34] = at 0.313 µM, OCI-C5x cells, without rucaparib
[35] = at 0.313 µM, OCI-P5x cells, with rucaparib 20 µM, 100% = cells with rucaparib alone
[36] = at 0.313 µM, OCI-P5x cells, without rucaparib
[37] = at 1.25 µM, OCI-C5x cells, with rucaparib 10 µM, 100% = cells with rucaparib alone
[38] = at 1.25 µM, OCI-C5x cells, without rucaparib
[39] = at 1.25 µM, OCI-P5x cells, with rucaparib 20 µM, 100% = cells with rucaparib alone
[40] = at 1.25 µM, OCI-P5x cells, without rucaparib
[41] = at 5 µM, OCI-C5x cells, with rucaparib 10 µM, 100% = cells with rucaparib alone
[42] = at 5 µM, OCI-C5x cells, without rucaparib
[43] = at 5 µM, OCI-P5x cells, with rucaparib 20 µM, 100% = cells with rucaparib alone
[44] = at 5 µM, OCI-P5x cells, without rucaparib

COc1ccc(-c2ccc3c(N4CCOC[C@@H]4C)nc(N4CCOC[C@@H]4C)nc3n2)cc1CO
inactive: plate-normalised HSF1 focus index [6] 0.995 | viability [7, 13] 112% | viability [7, 14] 106% | viability [7, 17] 122% | viability [7, 18] 105% | viability [7, 21] 124% | viability [7, 22] 119% | viability [7, 25] 116% | viability [7, 26] 106%
-0.138: SSMD [6]
active: AC50 [1] 0.209 µM | AC50 [2] 0.00935 µM | AC50 [3] 0.661 µM | AC50 [4] 0.105 µM | AC50 [5] 0.059 µM | viability [7, 15] 87.2% | viability [7, 16] 93% | viability [7, 19] 94.9% | viability [7, 20] 92.8% | viability [7, 23] 90.3% | viability [7, 24] 91% | viability [7, 27] 72.9% | viability [7, 28] 62.8% | viability [7, 29] 71.2% | viability [7, 30] 55.7% | viability [7, 31] 43.6% | viability [7, 32] 24.2% | viability [7, 33] 47.2% | viability [7, 34] 48.1% | viability [7, 35] 34.3% | viability [7, 36] 17% | viability [7, 37] 54.1% | viability [7, 38] 47.3% | viability [7, 39] 30.6% | viability [7, 40] 22.6% | viability [7, 41] 48% | viability [7, 42] 47.3% | viability [7, 43] 26.9% | viability [7, 44] 20.8%
7120: cell count [6]

C/C(O)=C(\C#N)C(=O)Nc1ccc(C(F)(F)F)cc1
inactive: outcome [1] | outcome [2] | outcome [3] | outcome [4] | outcome [8] | outcome [5] | outcome [9]

C#CCN(C)CC1=Cc2ccccc2Oc2ccccc21
6620: cell count [6]
inactive: outcome [1] | outcome [10] | outcome [4] | outcome [5] | outcome [9] | plate-normalised HSF1 focus index [6] 1.15
2.55: SSMD [6]

C[C@H]1[C@H](O)O[C@@H]2O[C@@]3(C)CC[C@H]4[C@H](C)CC[C@@H]1[C@@]24OO3
active: AC50 [1] 2.95 µM | AC50 [2] 2.96 µM | AC50 [3] 4.68 µM | AC50 [4] 7.42 µM
inactive: outcome [8]

COc1c(OCCCN2CCOCC2)ccc2c3n(c(=NC(=O)c4cnc(N)nc4)nc12)CCN3
active: AC50 [1] 0.27 µM | AC50 [2] 0.102 µM | AC50 [3] 0.27 µM | AC50 [4] 0.0959 µM | AC50 [8] 0.0457 µM | AC50 [5] 0.191 µM | IC50 [9] 0.382 µM

COc1cc(F)c(C(C)C)cc1-c1ccc(C(F)(F)F)cc1CN1C(=O)O[C@H](c2cc(C(F)(F)F)cc(C(F)(F)F)c2)[C@@H]1C
inactive: outcome [1] | outcome [2] | outcome [3] | outcome [4] | outcome [8] | outcome [5] | outcome [9]

O=C(Nc1ccccc1-c1cn2c(CN3CCNCC3)csc2n1)c1cnc2ccccc2n1
-4.31: SSMD [6]
6250: cell count ([11]; measured here: total cells with miR-34 induction, stronger effect = lower value)
6890: cell count ([11]; measured here: total cells without miR-34 induction)
inactive: fold change ([11]; stronger effect = lower value, cell number ratio, induced over uninduced) 0.907 | plate-normalised HSF1 focus index [6] 0.795 | z-score ([12]; MELAS cybrid survival, CellTiter-Glo 48 h, stronger effect = higher value) -0.642 | viability [7, 13] 102% | viability [7, 14] 114% | viability [7, 15] 123% | viability [7, 16] 115% | viability [7, 17] 101% | viability [7, 18] 106% | viability [7, 19] 117% | viability [7, 20] 116% | viability [7, 21] 106% | viability [7, 22] 110% | viability [7, 23] 111% | viability [7, 24] 114% | viability [7, 25] 113% | viability [7, 26] 116% | viability [7, 27] 111% | viability [7, 28] 114% | viability [7, 29] 113% | viability [7, 30] 110% | viability [7, 31] 110% | viability [7, 32] 110% | viability [7, 33] 110% | viability [7, 34] 108% | viability [7, 35] 113% | viability [7, 36] 107% | viability [7, 37] 131% | viability [7, 38] 120%
6160: cell count [6]
0.327: z-score ([12]; Rieske KO mouse fibroblast survival, CellTiter-Glo 72 h)
0.998: fold change ([11]; measured here: relative caspase fold change +Dox/-Dox)
active: AC50 [1] 9.34 µM | AC50 [2] 8.33 µM | AC50 [3] 2.09 µM | AC50 [4] 3.32 µM | AC50 [8] 10.5 µM | AC50 [5] 3.72 µM | IC50 [9] 10.5 µM | viability [7, 39] 68.8% | viability [7, 40] 89.6% | viability [7, 41] 1.3% | viability [7, 42] 1.45% | viability [7, 43] 0.727% | viability [7, 44] 0.751%

COc1ccc(-c2ccc3c(N4CCOCC4)nc(N4C[C@@H](C)O[C@@H](C)C4)nc3n2)cc1CO
active: AC50 [1] 3.72 µM | AC50 [2] 0.332 µM | AC50 [3] 4.17 µM | AC50 [4] 1.05 µM | AC50 [5] 1.05 µM | viability [7, 35] 95.5% | viability [7, 39] 78.8% | viability [7, 40] 91.3% | viability [7, 43] 48% | viability [7, 44] 99.4%
6570: cell count [6]
-1.75: SSMD [6]
inactive: outcome [8] | plate-normalised HSF1 focus index [6] 0.909 | viability [7, 13] 118% | viability [7, 14] 122% | viability [7, 15] 105% | viability [7, 16] 112% | viability [7, 17] 113% | viability [7, 18] 119% | viability [7, 19] 109% | viability [7, 20] 108% | viability [7, 21] 112% | viability [7, 22] 120% | viability [7, 23] 104% | viability [7, 24] 107% | viability [7, 25] 120% | viability [7, 26] 117% | viability [7, 27] 103% | viability [7, 28] 104% | viability [7, 29] 122% | viability [7, 30] 125% | viability [7, 31] 100% | viability [7, 32] 109% | viability [7, 33] 121% | viability [7, 34] 127% | viability [7, 36] 106% | viability [7, 37] 120% | viability [7, 38] 124% | viability [7, 41] 133% | viability [7, 42] 106%

NCc1c[nH]c(=S)n1[C@H]1CCc2c(F)cc(F)cc2C1
inactive: outcome [1] | outcome [3] | outcome [4] | outcome [5] | outcome [9]
active: AC50 [2] 9.35 µM

CC(N[C@H]1CCCC[C@@H]1NC(=O)c1ccc(Cl)cc1)c1cccc2ccccc12 (stereo partly specified)
active: AC50 [1] 8.33 µM | AC50 [2] 0.148 µM | AC50 [3] 7.42 µM | AC50 [4] 8.33 µM | AC50 [5] 9.34 µM | IC50 [9] 16.6 µM

O[C@@H](COc1cccc2ncccc12)CN1CCN(C2c3ccccc3[C@@H]3[C@H](c4ccccc42)C3(F)F)CC1 (stereo partly specified)
active: AC50 [1] 20.9 µM | AC50 [2] 16.6 µM | AC50 [3] 23.5 µM | AC50 [4] 13.2 µM | AC50 [5] 23.5 µM | IC50 [9] 18.6 µM
